High-throughput results from PubChem BioAssay.
Sampled rows, rich in hits. Any-hit rate of the full collection: about 6.9%.
SKKanGAS inh: S. pyogenes SKKanGAS growth inhibitors in kanamycin, primary screen, streptokinase expression inhibitor project, SKKanGAS strain, BacTiter-Glo luminescence. 6 h. inhibition, % at 7.5 µM. hit rate 1.3% among 300,000;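 active = mean replicate score, as percent of positive control median, at least 50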;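 also: strain carries kanamycin resistance gene driven by streptokinase promoter and grows in 40 µg/ml kanamycin; loss of luminescence reflects streptokinase promoter inhibition or plain growth inhibition; 0% = median of DMSO wells and 100% = positive control at its reference dose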
Mdm2-MdmX inh: inhibitors of human Mdm2-MdmX association, primary screen, cell-based, luminescence, split luciferase, SaOS-2, uHTS. Protein Mdm4 (Homo sapiens) + E3 ubiquitin-protein ligase Mdm2 (Homo sapiens), …. SaOS-2 split-luciferase Mdm2/MdmX complementation. inhibition, % at 8 µM. hit rate 3% among 330,000. AID 485346, 2010;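 active = inhibition of at least 50% at 8 µM in the primary screen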
Target sequence (O15151 whole entry, looked up): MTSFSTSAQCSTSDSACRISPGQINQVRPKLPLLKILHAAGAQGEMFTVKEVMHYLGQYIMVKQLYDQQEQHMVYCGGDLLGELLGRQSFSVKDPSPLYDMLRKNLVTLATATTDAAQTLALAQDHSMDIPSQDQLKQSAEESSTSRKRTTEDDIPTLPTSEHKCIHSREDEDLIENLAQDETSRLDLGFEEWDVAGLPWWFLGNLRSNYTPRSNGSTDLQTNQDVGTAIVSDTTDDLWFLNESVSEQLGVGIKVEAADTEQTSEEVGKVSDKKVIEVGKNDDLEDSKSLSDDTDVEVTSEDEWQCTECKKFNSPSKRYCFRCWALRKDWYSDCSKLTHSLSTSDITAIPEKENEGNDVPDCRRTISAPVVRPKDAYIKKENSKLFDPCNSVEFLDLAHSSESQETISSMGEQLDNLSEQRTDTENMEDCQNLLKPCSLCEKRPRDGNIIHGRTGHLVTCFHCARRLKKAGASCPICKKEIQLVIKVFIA
Target sequence (Q00987 whole entry, looked up): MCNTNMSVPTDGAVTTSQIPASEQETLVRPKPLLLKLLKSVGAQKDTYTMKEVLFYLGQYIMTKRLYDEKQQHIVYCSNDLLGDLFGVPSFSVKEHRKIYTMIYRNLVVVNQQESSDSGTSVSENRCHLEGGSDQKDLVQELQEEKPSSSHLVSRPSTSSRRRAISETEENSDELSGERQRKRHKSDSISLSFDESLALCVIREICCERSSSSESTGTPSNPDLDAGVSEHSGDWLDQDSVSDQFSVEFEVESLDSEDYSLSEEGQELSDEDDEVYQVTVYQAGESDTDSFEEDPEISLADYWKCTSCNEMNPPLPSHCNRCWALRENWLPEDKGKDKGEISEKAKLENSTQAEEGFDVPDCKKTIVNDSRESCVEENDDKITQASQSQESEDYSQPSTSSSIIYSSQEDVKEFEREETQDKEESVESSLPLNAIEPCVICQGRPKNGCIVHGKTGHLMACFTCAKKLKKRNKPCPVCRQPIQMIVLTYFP
Beta apoptosis: inhibitors of cytokine-induced beta cell apoptosis, primary screen, luminescence; INS-1E cytokine-induced death, ATP luminescence, 48 h; percent of positive-control rescue, neutral wells zero; protection from apoptosis, % (no concentration beside the values); hit rate 0.8% among 300,000; AID 435005, 2010;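 active = Every replicate reaches about 75%, or at least half do and their mean reaches it too, limit read from the data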;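 also: 0% = cytokine-treated negative control wells and 100% = positive control rescue; higher means more ATP so stronger rescue from cytokine killing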
GRIN3A LBD mod: binders of NR3A ligand-binding domain, primary screen, biophysical, differential scanning fluorimetry, uHTS; NR3A LBD differential scanning fluorimetry, Tm shift; 0% = protein alone, 100% = glycine-bound protein; hit rate 2.5% among 340,000; Glutamate receptor ionotropic, NMDA 3A (GRIN3A) ligand-binding domain; Tm shift relative to glycine control, % at 25 µM;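 active = melting temperature shift of at least 10% of the positive control shift, at one fixed dose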
CSC inhib: cancer stem cell viability inhibitors, primary screen, luminescence; inhibition, % at 7.5 µM; cancer stem cell-like cells viability; hit rate 1.1% among 300,000; AID 2717, 2010; in the data active = inhibition above about 75%; tested in HMLE shEcad cells
MPTP block: mitochondrial permeability transition pore inhibitors, primary screen, biochemical, isolated mouse mitochondria, absorbance | Ca2+ swelling absorbance, 30 min | inhibition, % at 10 µM | hit rate 1.4% among 360,000;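 active = inhibition of 50% or more, scaled per plate between neutral and stimulator controls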;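 also: 0% = DMSO wells given calcium and 100% = 1 mM EGTA wells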
Active calls of the source: *; . = no result shown.

SMILES	SKKanGAS inh	Mdm2-MdmX inh	Beta apoptosis	GRIN3A LBD mod	CSC inhib	MPTP block
C#CCOCCOCCOCCNc1nc(N2CCN(C(=O)CCCCCCCCCCNC(=O)[C@H]([C@@H](C)CC)n3cc(CCCCCN)nn3)CC2)nc(N2CCN(C(=O)CCCCCCCCCCNC(=O)[C@H](CCCCN)n3cc(CCCC(=O)O)nn3)CC2)n1	.	22.6	0.9	21.6*	8.7	-10.1
O=C(Nc1cccc(-c2csc(Nc3cccc(C(F)(F)F)c3)n2)c1)c1ccccc1	93.4*	43.2	16.3	29.3*	130.4*	1.5
O=S(=O)(c1ccc(F)cc1)N1CCn2c(nc3ccccc32)C1	-5.5	11.9	3.1	14.1*	-5.3	-2.5
Cc1ccc(-c2nn(-c3ccccc3)cc2/C=C2\SC(=S)N(CC(=O)O)C2=O)cc1	55.4*	11.2	9.5	2.8	54.9	12.9
Cn1c(CNc2nc3ccccc3n2CCN2CCCCC2)nc2ccccc21	-2.6	11.6	3.4	-2.5	-5.6	-0.2
CC(C(Sc1ccccc1N)c1ccccc1)[N+](=O)[O-] (configuration not stated)	4.5	36.1	-1.8	3.6	93.8*	4.4
O=C(CSc1nnc(NC(=O)c2ccccc2[N+](=O)[O-])s1)NC1CCCC1	51.5*	-16.6	2.0	1.1	-8.8	-0.2
CC(C)(C)c1ccc(C(=O)NCC(=O)NNC(=O)c2ccccc2O)cc1	-2.5	39.3	0.7	-0.4	25.7	2.0
O=C(CSc1nnc(NC(=O)c2ccco2)s1)Nc1cccc(F)c1	30.3	-12.0	-2.1	27.8*	-6.1	-0.7
N=C1/C(=C\c2ccc(OC(=O)c3ccccc3Cl)cc2)C(=O)N=C2SC(N3CCOCC3)=NN12	53.5*	3.6	-6.4	-4.3	-3.4	1.2
Cc1ccc(C)c(OCCC(=O)N(C)CC(=O)Nc2c(C)cccc2C)c1	.	-2.7	-4.4	-0.2	.	0.9
O=C1c2ccccc2CC1(Cc1ccccc1)Cc1ccccc1	57.0*	23.3	0.4	0.5	0.0	0.4
CCCOc1ccc(N2C(=O)CC(N(Cc3ccc(OC)cc3)C(=S)Nc3ccccc3)C2=O)cc1 (configuration not stated)	17.7	35.2	-9.0	24.2*	19.1	-19.7
CSCCC(N=C1NS(=O)(=O)c2ccccc21)C(=O)N1CCCC(C(N)=O)C1 (configuration not stated)	-3.9	-1.2	-2.1	4.8	-10.4	0.7
O=[N+]([O-])c1ccc([N+](=O)[O-])c(Nc2ccc(N3CCOCC3)cc2)c1	25.6	6.4	-12.2	-0.7	-4.1	-2.5
CC1(C)Cc2c(cnn2-c2ccccc2)-c2c1c1ccccc1n2CC(O)CCl (configuration not stated)	63.6*	15.8	-2.6	-5.3	9.6	0.5
Cc1cccc2cc(CN(Cc3ccc(F)cc3)C(=O)N(C)C)c3nnnn3c12	-3.3	6.8	14.4	11.9*	-18.8	2.3
COc1cccc(OC)c1OCCCOc1ccc(C)cc1Br	22.4	11.5	-3.5	10.2*	7.2	0.4
O=C(CSc1nnc2c(n1)[nH]c1ccc(S(=O)(=O)N3CCOCC3)cc12)Nc1ccc(F)c(F)c1	-2.9	5.4	-2.8	35.4*	-4.4	3.5
COc1ccc2c(c1)C(=O)C(=O)N2	-0.8	-31.6	.	-1.1	-10.4	0.1
COc1ccccc1N(CC(=O)Nc1cccnc1)S(=O)(=O)c1ccccc1	-2.9	5.1	-9.1	0.1	1.0	-0.2
Nc1ccc2nc(-c3ccc(-c4nc5ccc(N)cc5[nH]4)cc3)[nH]c2c1	-8.1	21.9	14.8	17.9*	5.3	.
CCN1CCC(N2CCN(c3ccccc3OC)CC2)CC1	0.8	13.9	-3.1	1.6	-15.9	0.9
O=C(Nc1ccc2c(c1)OCCO2)c1ccccc1Cl	.	.	.	.	.	0.1
COc1ccc(-c2ccc(SC)nn2)cc1	45.0	-29.0	60.4	-1.6	80.0*	0.8
SMILES	SKKanGAS inh	Mdm2-MdmX inh	Beta apoptosis	GRIN3A LBD mod	CSC inhib	MPTP block
Cc1n[nH]c2ccc(Br)cc2c1=O	.	.	.	.	.	-0.3
CC(C)CC(=O)/C=C/n1c(=S)oc2ccccc21	3.4	.	65.3	-0.4	28.5	1.5
N=c1oc2cc(O)ccc2cc1C(=O)Nc1ccc(Cl)cc1	10.8	-63.0	.	20.4*	52.3	4.1
CCCCOc1ccc(C(=O)Nn2cnnc2)cc1	4.2	-2.0	-2.8	14.2*	1.7	-1.5
Cc1ccc(NC(=O)c2cc(S(=O)(=O)Nc3ccc(C)cc3)cs2)cc1	43.8	19.1	-0.6	27.3*	55.3	24.6
Cc1ccc(S(=O)(=O)N(CCC(=O)O)c2ccccc2)cc1	-2.4	10.2	6.9	15.3*	-10.7	1.1
Cc1cccc(-c2nc3c(s2)CCc2onc(-c4ccc(Br)cc4)c2-3)c1	7.1	27.3	-1.6	0.0	13.4	1.8
CCCCC(CC)CN1C(=O)/C(=C/c2ccncc2)SC1=S (configuration not stated)	86.5*	21.1	88.3*	-24.7	106.6*	-0.4
COc1ccc(Nc2ncnc3c2c(C)c(C)n3CCO)cc1	-2.0	-41.1	-3.2	1.7	-11.3	0.2
CCCCOc1ccc(/C=C2/Sc3ccccc3C2=O)cc1	20.6	-64.5	-1.4	6.8	-13.9	1.4
CC(=O)c1ccc(S(=O)(=O)Nc2c(C)nn(C)c2C)cc1	.	5.8	.	.	.	0.1
CCC(C)Sc1ccc([C@H]2N[C@@](Cc3ccccc3)(C(=O)OC)[C@H]3C(=O)N(CC)C(=O)[C@@H]23)cc1OC (some centres not stated)	10.9	8.5	.	-0.1	-39.2	1.2
O=[N+]([O-])c1ccc(O)c(/C=N/n2cnnc2)c1	-6.5	-5.2	-3.0	3.5	.	3.6
COc1ccc(NC(=O)/C=C/C(=O)O)c([N+](=O)[O-])c1	-4.5	13.4	.	2.2	7.7	0.6
O=C(N/N=C/c1cccc(O)c1)NC1CCCCC1	20.1	-5.0	.	-2.1	-9.9	0.2
Cc1cc(N2C(=O)C(O)=C(C(=O)c3cc4ccccc4o3)C2c2ccc(Br)cc2)no1 (configuration not stated)	86.8*	17.0	-1.2	-1.4	6.3	4.9
O=C(Nc1ccc(NC(=O)c2cccs2)cc1)c1ccc2c(c1)OCCO2	7.7	2.4	0.2	28.7*	13.5	0.8
O=C(Nc1cc(C(F)(F)F)ccc1N1CCCCC1)c1ccc(Br)o1	0.1	13.6	1.3	2.0	82.4*	4.6
N#Cc1ccccc1Sc1ccccc1C(=O)N1CCOCC1	-0.5	-12.6	-3.6	-0.2	11.8	-6.5
NC(=O)C1CCN(C2=C(Cl)C(=O)c3ccccc3C2=O)CC1	-8.2	11.9	14.8	-2.5	85.3*	10.0
C=CCN1C(=O)c2ccc(C(=O)N(CC)CC(=O)Nc3ccc(OC)cc3)cc2C1=O	-0.7	19.2	.	3.9	-15.6	2.2
CCOC(=O)c1c(N)sc(C(=O)N(C)C)c1C	-5.7	17.0	-6.7	11.0*	-5.0	0.5
CCn1c(=O)c(=O)[nH]c2c(=O)oc3ccc(S(=O)(=O)Nc4ccccc4)cc3c21	16.3	14.5	-3.0	16.3*	-6.9	1.2
